Assay results as given in PMC11006913.
Changes are numbered by the printed parent chain.

What was measured:
Assay in all cases: PBM; 200 nM protein, PBS
Conditions in all cases: dsDNA, one strand shown
NKX2-4 [1] = target: T1, NKX2-4 (Homo sapiens, UniProt Q9H2Z4 175-261, P217L)
T1 sequence: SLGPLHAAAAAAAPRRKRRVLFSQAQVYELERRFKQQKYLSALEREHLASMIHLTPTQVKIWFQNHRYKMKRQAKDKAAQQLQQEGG

NKX2-4 [2] = target: T2, NKX2-4 (Homo sapiens, UniProt Q9H2Z4 175-261, T231S)
T2 sequence: T1 sequence with L43P, T57S

NKX2-4 [3] = target: T3, NKX2-4 (Homo sapiens, UniProt Q9H2Z4 175-261)
T3 sequence: T1 sequence with L43P

NKX2-4 [4] = target: T4, NKX2-4 (Homo sapiens, UniProt Q9H2Z4 175-261, R246Q)
T4 sequence: T1 sequence with L43P, R72Q

Sequence | binding signal (NKX2-4 [1]) | binding signal (NKX2-4 [2]) | binding signal (NKX2-4 [3]) | binding signal (NKX2-4 [4])
GTACTCGA | 12.4 upbm affinity estimate (log intensity, higher = more binding, comparable within an allelic series) | 12.9 upbm affinity estimate (log intensity, higher = more binding, comparable within an allelic series) | 12.3 upbm affinity estimate (log intensity, higher = more binding, comparable within an allelic series) | 12.9 upbm affinity estimate (log intensity, higher = more binding, comparable within an allelic series)
ACCTGCAG | 9.74 upbm affinity estimate (log intensity, higher = more binding, comparable within an allelic series) | 9.82 upbm affinity estimate (log intensity, higher = more binding, comparable within an allelic series) | 9.68 upbm affinity estimate (log intensity, higher = more binding, comparable within an allelic series) | 9.76 upbm affinity estimate (log intensity, higher = more binding, comparable within an allelic series)
TCCACTAA | 11.6 upbm affinity estimate (log intensity, higher = more binding, comparable within an allelic series) | 11.7 upbm affinity estimate (log intensity, higher = more binding, comparable within an allelic series) | 11.5 upbm affinity estimate (log intensity, higher = more binding, comparable within an allelic series) | 11.7 upbm affinity estimate (log intensity, higher = more binding, comparable within an allelic series)
GTCAAGGA | 11.7 upbm affinity estimate (log intensity, higher = more binding, comparable within an allelic series) | 11.9 upbm affinity estimate (log intensity, higher = more binding, comparable within an allelic series) | 11.6 upbm affinity estimate (log intensity, higher = more binding, comparable within an allelic series) | 11.6 upbm affinity estimate (log intensity, higher = more binding, comparable within an allelic series)
AGTGCTTA | 12 upbm affinity estimate (log intensity, higher = more binding, comparable within an allelic series) | 12.2 upbm affinity estimate (log intensity, higher = more binding, comparable within an allelic series) | 11.9 upbm affinity estimate (log intensity, higher = more binding, comparable within an allelic series) | 12.2 upbm affinity estimate (log intensity, higher = more binding, comparable within an allelic series)
ACGGCGCC | 9.61 upbm affinity estimate (log intensity, higher = more binding, comparable within an allelic series) | 9.62 upbm affinity estimate (log intensity, higher = more binding, comparable within an allelic series) | 9.59 upbm affinity estimate (log intensity, higher = more binding, comparable within an allelic series) | 9.67 upbm affinity estimate (log intensity, higher = more binding, comparable within an allelic series)
AACGCCAG | 9.74 upbm affinity estimate (log intensity, higher = more binding, comparable within an allelic series) | 9.82 upbm affinity estimate (log intensity, higher = more binding, comparable within an allelic series) | 9.78 upbm affinity estimate (log intensity, higher = more binding, comparable within an allelic series) | 9.89 upbm affinity estimate (log intensity, higher = more binding, comparable within an allelic series)
CCGCCATA | 9.83 upbm affinity estimate (log intensity, higher = more binding, comparable within an allelic series) | 9.79 upbm affinity estimate (log intensity, higher = more binding, comparable within an allelic series) | 9.85 upbm affinity estimate (log intensity, higher = more binding, comparable within an allelic series) | 9.84 upbm affinity estimate (log intensity, higher = more binding, comparable within an allelic series)
ACGGCCCG | 9.61 upbm affinity estimate (log intensity, higher = more binding, comparable within an allelic series) | 9.59 upbm affinity estimate (log intensity, higher = more binding, comparable within an allelic series) | 9.62 upbm affinity estimate (log intensity, higher = more binding, comparable within an allelic series) | 9.64 upbm affinity estimate (log intensity, higher = more binding, comparable within an allelic series)
ACCGTTAC | 9.89 upbm affinity estimate (log intensity, higher = more binding, comparable within an allelic series) | 9.95 upbm affinity estimate (log intensity, higher = more binding, comparable within an allelic series) | 9.88 upbm affinity estimate (log intensity, higher = more binding, comparable within an allelic series) | 9.92 upbm affinity estimate (log intensity, higher = more binding, comparable within an allelic series)
GACACCGC | 9.33 upbm affinity estimate (log intensity, higher = more binding, comparable within an allelic series) | 9.29 upbm affinity estimate (log intensity, higher = more binding, comparable within an allelic series) | 9.43 upbm affinity estimate (log intensity, higher = more binding, comparable within an allelic series) | 9.52 upbm affinity estimate (log intensity, higher = more binding, comparable within an allelic series)
GGCAGTCA | 10.1 upbm affinity estimate (log intensity, higher = more binding, comparable within an allelic series) | 10 upbm affinity estimate (log intensity, higher = more binding, comparable within an allelic series) | 9.98 upbm affinity estimate (log intensity, higher = more binding, comparable within an allelic series) | 10.1 upbm affinity estimate (log intensity, higher = more binding, comparable within an allelic series)
CTGCGCAG | 9.75 upbm affinity estimate (log intensity, higher = more binding, comparable within an allelic series) | 9.81 upbm affinity estimate (log intensity, higher = more binding, comparable within an allelic series) | 9.75 upbm affinity estimate (log intensity, higher = more binding, comparable within an allelic series) | 9.93 upbm affinity estimate (log intensity, higher = more binding, comparable within an allelic series)
ATCGGAGC | 9.93 upbm affinity estimate (log intensity, higher = more binding, comparable within an allelic series) | 9.93 upbm affinity estimate (log intensity, higher = more binding, comparable within an allelic series) | 9.9 upbm affinity estimate (log intensity, higher = more binding, comparable within an allelic series) | 10 upbm affinity estimate (log intensity, higher = more binding, comparable within an allelic series)
CGCACGCG | 9.51 upbm affinity estimate (log intensity, higher = more binding, comparable within an allelic series) | 9.45 upbm affinity estimate (log intensity, higher = more binding, comparable within an allelic series) | 9.53 upbm affinity estimate (log intensity, higher = more binding, comparable within an allelic series) | 9.45 upbm affinity estimate (log intensity, higher = more binding, comparable within an allelic series)
GCGAGCCA | 9.74 upbm affinity estimate (log intensity, higher = more binding, comparable within an allelic series) | 9.69 upbm affinity estimate (log intensity, higher = more binding, comparable within an allelic series) | 9.69 upbm affinity estimate (log intensity, higher = more binding, comparable within an allelic series) | 9.76 upbm affinity estimate (log intensity, higher = more binding, comparable within an allelic series)
ACTCTTAT | 12.2 upbm affinity estimate (log intensity, higher = more binding, comparable within an allelic series) | 12.5 upbm affinity estimate (log intensity, higher = more binding, comparable within an allelic series) | 12.1 upbm affinity estimate (log intensity, higher = more binding, comparable within an allelic series) | 12.5 upbm affinity estimate (log intensity, higher = more binding, comparable within an allelic series)
AAAGTAGC | 11.5 upbm affinity estimate (log intensity, higher = more binding, comparable within an allelic series) | 11.9 upbm affinity estimate (log intensity, higher = more binding, comparable within an allelic series) | 11.5 upbm affinity estimate (log intensity, higher = more binding, comparable within an allelic series) | 11.7 upbm affinity estimate (log intensity, higher = more binding, comparable within an allelic series)

Sequence | binding signal (NKX2-4 [1]) | binding signal (NKX2-4 [2]) | binding signal (NKX2-4 [3]) | binding signal (NKX2-4 [4])
ACAATGAG | 11.4 upbm affinity estimate (log intensity, higher = more binding, comparable within an allelic series) | 11.5 upbm affinity estimate (log intensity, higher = more binding, comparable within an allelic series) | 11.3 upbm affinity estimate (log intensity, higher = more binding, comparable within an allelic series) | 11.4 upbm affinity estimate (log intensity, higher = more binding, comparable within an allelic series)
AGACTGAC | 9.52 upbm affinity estimate (log intensity, higher = more binding, comparable within an allelic series) | 9.58 upbm affinity estimate (log intensity, higher = more binding, comparable within an allelic series) | 9.63 upbm affinity estimate (log intensity, higher = more binding, comparable within an allelic series) | 9.64 upbm affinity estimate (log intensity, higher = more binding, comparable within an allelic series)
CAAGCCAG | 9.67 upbm affinity estimate (log intensity, higher = more binding, comparable within an allelic series) | 9.62 upbm affinity estimate (log intensity, higher = more binding, comparable within an allelic series) | 9.56 upbm affinity estimate (log intensity, higher = more binding, comparable within an allelic series) | 9.73 upbm affinity estimate (log intensity, higher = more binding, comparable within an allelic series)
GCGCGACA | 9.99 upbm affinity estimate (log intensity, higher = more binding, comparable within an allelic series) | 10 upbm affinity estimate (log intensity, higher = more binding, comparable within an allelic series) | 10 upbm affinity estimate (log intensity, higher = more binding, comparable within an allelic series) | 10.1 upbm affinity estimate (log intensity, higher = more binding, comparable within an allelic series)
GCACTCAA | 12.5 upbm affinity estimate (log intensity, higher = more binding, comparable within an allelic series) | 12.9 upbm affinity estimate (log intensity, higher = more binding, comparable within an allelic series) | 12.4 upbm affinity estimate (log intensity, higher = more binding, comparable within an allelic series) | 13 upbm affinity estimate (log intensity, higher = more binding, comparable within an allelic series)
ATCGTGCC | 9.86 upbm affinity estimate (log intensity, higher = more binding, comparable within an allelic series) | 9.92 upbm affinity estimate (log intensity, higher = more binding, comparable within an allelic series) | 9.97 upbm affinity estimate (log intensity, higher = more binding, comparable within an allelic series) | 9.95 upbm affinity estimate (log intensity, higher = more binding, comparable within an allelic series)
GCGGCGAC | 9.68 upbm affinity estimate (log intensity, higher = more binding, comparable within an allelic series) | 9.58 upbm affinity estimate (log intensity, higher = more binding, comparable within an allelic series) | 9.61 upbm affinity estimate (log intensity, higher = more binding, comparable within an allelic series) | 9.79 upbm affinity estimate (log intensity, higher = more binding, comparable within an allelic series)
CGCCCTGA | 9.84 upbm affinity estimate (log intensity, higher = more binding, comparable within an allelic series) | 9.84 upbm affinity estimate (log intensity, higher = more binding, comparable within an allelic series) | 9.83 upbm affinity estimate (log intensity, higher = more binding, comparable within an allelic series) | 9.87 upbm affinity estimate (log intensity, higher = more binding, comparable within an allelic series)
ATCACACC | 9.96 upbm affinity estimate (log intensity, higher = more binding, comparable within an allelic series) | 9.93 upbm affinity estimate (log intensity, higher = more binding, comparable within an allelic series) | 9.81 upbm affinity estimate (log intensity, higher = more binding, comparable within an allelic series) | 9.96 upbm affinity estimate (log intensity, higher = more binding, comparable within an allelic series)
GCACGGGC | 9.59 upbm affinity estimate (log intensity, higher = more binding, comparable within an allelic series) | 9.54 upbm affinity estimate (log intensity, higher = more binding, comparable within an allelic series) | 9.58 upbm affinity estimate (log intensity, higher = more binding, comparable within an allelic series) | 9.56 upbm affinity estimate (log intensity, higher = more binding, comparable within an allelic series)
GAGTGTCC | 11.9 upbm affinity estimate (log intensity, higher = more binding, comparable within an allelic series) | 12.2 upbm affinity estimate (log intensity, higher = more binding, comparable within an allelic series) | 11.8 upbm affinity estimate (log intensity, higher = more binding, comparable within an allelic series) | 12.2 upbm affinity estimate (log intensity, higher = more binding, comparable within an allelic series)
ACGTACTC | 11.8 upbm affinity estimate (log intensity, higher = more binding, comparable within an allelic series) | 12 upbm affinity estimate (log intensity, higher = more binding, comparable within an allelic series) | 11.7 upbm affinity estimate (log intensity, higher = more binding, comparable within an allelic series) | 11.9 upbm affinity estimate (log intensity, higher = more binding, comparable within an allelic series)
AGGCAGCC | 9.69 upbm affinity estimate (log intensity, higher = more binding, comparable within an allelic series) | 9.68 upbm affinity estimate (log intensity, higher = more binding, comparable within an allelic series) | 9.68 upbm affinity estimate (log intensity, higher = more binding, comparable within an allelic series) | 9.7 upbm affinity estimate (log intensity, higher = more binding, comparable within an allelic series)
AGCTCGCG | 9.6 upbm affinity estimate (log intensity, higher = more binding, comparable within an allelic series) | 9.58 upbm affinity estimate (log intensity, higher = more binding, comparable within an allelic series) | 9.62 upbm affinity estimate (log intensity, higher = more binding, comparable within an allelic series) | 9.63 upbm affinity estimate (log intensity, higher = more binding, comparable within an allelic series)
ACCGTCTG | 9.6 upbm affinity estimate (log intensity, higher = more binding, comparable within an allelic series) | 9.59 upbm affinity estimate (log intensity, higher = more binding, comparable within an allelic series) | 9.56 upbm affinity estimate (log intensity, higher = more binding, comparable within an allelic series) | 9.61 upbm affinity estimate (log intensity, higher = more binding, comparable within an allelic series)
CGGAATCA | 9.89 upbm affinity estimate (log intensity, higher = more binding, comparable within an allelic series) | 9.89 upbm affinity estimate (log intensity, higher = more binding, comparable within an allelic series) | 9.83 upbm affinity estimate (log intensity, higher = more binding, comparable within an allelic series) | 9.94 upbm affinity estimate (log intensity, higher = more binding, comparable within an allelic series)
ACATGCAG | 9.48 upbm affinity estimate (log intensity, higher = more binding, comparable within an allelic series) | 9.63 upbm affinity estimate (log intensity, higher = more binding, comparable within an allelic series) | 9.52 upbm affinity estimate (log intensity, higher = more binding, comparable within an allelic series) | 9.48 upbm affinity estimate (log intensity, higher = more binding, comparable within an allelic series)
